Source: PubChem
Hits are enriched below; roughly 0.43% of the tested compounds scored in any of these assays.
N370S GC = inhibitors or activators of N370S glucocerebrosidase for Gaucher disease | P04062 | N370S GC spleen homogenate, 4MU-glucoside fluorescence | Potency, µM (doses to about 59.4 µM), for the others: at the highest dose activity change, negative = inhibition, most hits filed as inhibitors | 330,000 tested, 0.092% active | AID 2101;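 also: potency is read from the fitted curve at half-maximal effect; 0% = full enzyme activity and -100% = no enzyme basal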
aGal spleen mod = inhibitors or activators of human alpha-galactosidase in spleen homogenate; P06280; human spleen homogenate, 4MU-alpha-Gal fluorescence, 40 min; Potency, µM (top dose mostly 80 µM), for inactives: at the highest dose activity change, negative = inhibition, most hits filed as inhibitors; 240,000 tested, 0.008% active;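 also: potency is read from the fitted curve at half-maximal effect; 0% = enzyme with vehicle and -100% = no enzyme basal signal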
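qHTS titration in buffer at pH 5.0. Alpha-galactosidase activity in spleen homogenate was measured via 4-methylumbelliferone release from 1 mM fluorogenic substrate after 40 min at 37C and a pH 10 stop. AC50 came from Hill fits of control-normalized data.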
aGlu spleen mod = lysosomal alpha-glucosidase (human) modulation; P10253; 240,000 tested, 0.006% active; human spleen homogenate, 4-MU-alpha-glucoside fluorescence; Potency, µM (highest dose often 79.9 µM), inactives show at the top dose activity change, negative = inhibition, usual class: inhibitors;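 also: potency is read from the fitted curve at half-maximal effect; 0% = enzyme with vehicle and -100% = no enzyme basal signal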
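Human spleen homogenate (1 ug) incubated with compounds and 1 mM 4-methylumbelliferyl-alpha-D-glucopyranoside in pH 5.0 citrate/phosphate buffer, 37 C, 40 min. Stopped at pH 10; 4-MU fluorescence (Ex 365/Em 440 nm); AC50 by Hill fit.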
GAA glycogen mod = alters human alpha-glucosidase cleavage of glycogen | P10253 | recombinant GAA, glycogen substrate, Amplex Red glucose oxidase fluorescence | Potency, µM (doses to about 76.4 µM), inactives show at the top dose activity change, negative = inhibition, actives largely listed as inhibitors | 300,000 tested, 0.38% active;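 also: potency is read from the fitted curve at half-maximal effect; 0% = full enzyme reaction and -100% = no-enzyme basal signal; the screen sought inhibitors and activators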
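Recombinant human alpha-glucosidase (4 nM final) hydrolysed bovine liver glycogen (30 ug) for 40 min at 37 C in pH 5.0 citrate/phosphate with 0.01% Tween-20. Released glucose detected by glucose oxidase/Amplex Red, Ex 573/Em 610 nm. Compounds up to 77 uM; AC50 from Hill fits.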
GAA inh = blocks human lysosomal alpha-glucosidase. P10253. purified human GAA, 4-MU-alpha-glucoside fluorescence. Potency, µM (series often up to 76.9 µM), inactives show at the highest dose activity change, negative = inhibition, most hits filed as inhibitors. 200,000 tested, 0.005% active;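 also: potency is read from the fitted curve at half-maximal effect; plate controls were uninhibited enzyme wells for no effect and no-enzyme background for full effect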
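Fluorogenic assay: 4 nM human alpha-glucosidase with 400 uM 4-methylumbelliferyl-alpha-D-pyranoside in 50 mM citrate/phosphate, 0.005% Tween-20, pH 5.0, 20 min at room temperature. Compounds tested up to 77 uM; AC50 from Hill fits.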
GLA inh pH 4.5 = alpha-galactosidase A (human) inhibition, pH 4.5 | purified enzyme, 4-MU-alpha-Gal fluorescence, pH 4.5 | activity change, negative = inhibition, % at 105 µM | P06280 | 230,000 tested, under 10 active | AID 1467;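 also: 0% = full activity with enzyme and -100% = basal without enzyme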
Target sequence (P06280 whole entry, looked up): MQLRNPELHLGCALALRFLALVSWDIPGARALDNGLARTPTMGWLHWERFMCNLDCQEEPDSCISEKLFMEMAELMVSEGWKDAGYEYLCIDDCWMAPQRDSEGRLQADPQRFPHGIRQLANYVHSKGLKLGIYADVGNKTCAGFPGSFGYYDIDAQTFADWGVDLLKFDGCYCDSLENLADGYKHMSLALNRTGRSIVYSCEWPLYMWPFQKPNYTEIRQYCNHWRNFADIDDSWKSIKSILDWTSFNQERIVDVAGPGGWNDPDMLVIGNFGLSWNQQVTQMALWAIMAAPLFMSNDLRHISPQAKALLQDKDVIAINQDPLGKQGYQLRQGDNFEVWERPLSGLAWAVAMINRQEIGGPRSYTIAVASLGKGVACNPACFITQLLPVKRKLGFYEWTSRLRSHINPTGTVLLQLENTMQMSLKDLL
An asterisk follows results filed as active; ? = inconclusive; . = no result shown; ! = a repeat was not active; [ ] = another dose, or the depositor's remark. Calls follow the shape of the dose curve; as a rule, active = well fitted curve in the direction sought with a large enough effect; inconclusive = small, poorly fitted or top-dose-only effect, or another doubt; inactive = no such curve, though single readings can be large; an effect the other way counts as inactive or inconclusive.

SMILES	N370S GC	aGal spleen mod	aGlu spleen mod	GAA glycogen mod	GAA inh	GLA inh pH 4.5
CCOC(=O)C1C(C(=O)OC)=C(C2=CCCCC2)c2ccccc2N1S(=O)(=O)C(F)(F)F (configuration not stated)	11%	-6%	8%	.	.	-11
CN1c2ccccc2C(C)(C)C12C=Nc1c(ccc3ccccc13)O2 (configuration not stated)	2%	13%	6%	8%	1%	-8
Fc1ccc(Nc2c(-c3c[nH]c4ccccc34)nc3ccccn23)cc1	.	.	.	14µM*	.	.
CCC(C)[C@@H](C(=O)Nc1ccc(OC)c(OC)c1)N1Cc2ccccc2C1=O (some centres not stated)	-4%	0%	-6%	2%	?	-8
NC(=O)Cc1c[nH]c2cccc(O)c12	9%	-2%	4%	10µM*	1%	7
CC(C)=CCc1c(O)ccc2c1OC(c1ccc(O)c(O)c1)CC2=O (configuration not stated)	-19%	-4%	1%	?	.	3
CCOC(=O)c1[nH]c2ccccc2c1NC(=S)Nc1ccccc1C	3%	9%	-3%	14µM*	-8%	1
COC(=O)C1=CN(Cc2cccs2)C=C(C(=O)OC)C1c1cccc(OC)c1OC	-4%	3%	-2%	-4%	?	-1
COC1/C=C/OC2(C)Oc3c(C)c(O)c4c(O)c(c(/C=N/N5CCN(C)CC5)c(O)c4c3C2=O)NC(=O)/C(C)=C/C=C/C(C)C(O)C(C)C(O)C(C)C(OC(C)=O)C1C (configuration not stated)	-18%	7%	8%	.	.	-13
CC#CC[N+](C)(C)CCCCCCCCCC	16µM*	9%	-6%	17%	.	-6
CCc1ccc2nc3n[nH]c(N)c3cc2c1	-1%	-8%	-3%	18µM*	1%	7
Oc1ccc(/C=N\Nc2cc(N3CCOCC3)nc(N3CCOCC3)n2)c(O)c1	-11%	3%	-2%	10µM*	-11%	-4
C[C@@H]1c2ccccc2CN1CC1=NCCN1	-7%	0%	14%	.	.	0
COc1cc(/C=C2/NC(=O)N(Cc3ccccc3F)C2=O)ccc1O	-3%	-5%	0%	22µM*	-6%	0
Cc1ccc(-n2c(CNc3cccc(Cl)c3)n[nH]c2=S)cc1	2%	-2%	-2%	28µM*	-3%	10
CC1(C)Cc2c(sc3ncn(N)c(=N)c23)CO1	-3%	-1%	-3%	10%	1%	3
CC(C)(C)c1cc(CNC2CS(=O)(=O)C[C@@H]2O)cc(C(C)(C)C)c1O (some centres not stated)	?	10%	4%	16µM*	7%	0
COCCNC(=O)CCSc1nc(-c2ccc3c(c2)OCO3)cc(C(F)(F)F)n1	.	.	.	-3%[76.3 µM]	.	.
Cc1cc(C)cc(N(CC(=O)Nc2ccc(C(F)(F)F)cc2)S(=O)(=O)c2c(C)[nH]c(=O)[nH]c2=O)c1	2.2µM*	.	.	-26%[76.3 µM]	.	.
CCCCP(=O)(c1ccccn1)c1ccccn1	-24%	-4%	-5%	4%	-3%	-7
COc1cc(/C=N/Nc2nncn2/N=C/c2ccc(O)c(OC)c2)ccc1O	-7%	1%	-5%	10µM*	1%	-3
Cc1ccc(-n2c(SCC(N)=O)nc3c(c2=O)C2(CCCC2)Cc2ccccc2-3)cc1	30%	-1%	0%	5%	6%	9
CCOC(=O)Nc1sc(=S)n(C)c1C	13%	3%	8%	7.9µM*	3%	-4
C1CCc2nnc(-c3nnc4n3CCCCC4)n2CC1	-2%	-5%	-14%	4%	-1%	0
C#CCOCCOCCOCCNc1nc(N2CCN(C(=O)CCCCCCCCCCNC(=O)[C@H](CCCCN)n3cc(C)nn3)CC2)nc(N2CCN(C(=O)CCCCCCCCCCNC(=O)[C@H](CCCN=C(N)N)n3cc(C[C@@H](C)CC)nn3)CC2)n1	7.9µM*	.	.	.	.	.
SMILES	N370S GC	aGal spleen mod	aGlu spleen mod	GAA glycogen mod	GAA inh	GLA inh pH 4.5
COc1cccc(-c2nc(NCc3ccccc3OC)c3ccccc3n2)c1	14µM*	1%	2%	.	.	.
COc1ccc(C(CNC(=O)c2ccc(NS(=O)(=O)c3ccc(F)c(C)c3)cc2)N2CCOCC2)cc1 (configuration not stated)	14µM*	.	.	.	.	.
CCS(=O)(=O)N1CCCc2cc(C(=O)Nc3cccc(C(C)=O)c3)ccc21	.	.	.	35µM*	.	.
CCOc1ccc(N2C(=O)Nc3ccccc3C2(O)C(=O)NCc2ccc(F)cc2)cc1 (configuration not stated)	-9%	3%	4%	-4%	0%	-4
COc1ccc(NCc2ccc([N+](=O)[O-])s2)cc1	-4%	3%	1%	?	0%	5
CC(=O)Nc1ccc(C(=O)N/C(=C/c2ccccc2)C(=O)Nc2cccc(C(=O)O)c2)cc1	-15%	-4%	-1%	19%	?	12
CC/C(=N\NC(C)=O)c1ccc(OC(F)F)cc1	0%	-3%	2%	-6%	5%	0
Cc1cccc(N2CCN(c3nc4nonc4nc3N3CCSCC3)CC2)n1	-27%	4%	5%	10µM*	11%	-3
COc1cc(/C=C2\NC(=S)N(C)C2=O)ccc1O	-19%	-4%	10%	10µM*	?	?
Cc1nc(C#N)c(N/N=C/c2cccc(Cl)c2)o1	7%	11%	1%	32µM*	-9%	2
O=C(O)c1ccccc1C(=O)NNc1ccc(Cl)cc1Cl	1%	-6%	2%	16µM*	4%	1
COc1ccc(Cl)cc1N(C(C)C(=O)NC1CCCC1)S(C)(=O)=O (configuration not stated)	-2%	-5%	-12%	-8%	-3%	2
CC(=O)Oc1ccc(-c2csnn2)cc1	4%	4%	9%	-8%	1%	-9
O=C(O)c1ccccc1-c1ccccc1C(=O)Nc1ccc(F)cc1	-1%	.	.	-1%	.	.
CCN(CC)c1ccc(NC(=S)NC(=O)c2ccco2)cc1	-4%	-1%	-9%	11µM*	13%	6
Cc1ccc(Cl)cc1N1CCN(S(=O)(=O)c2ccc3[nH]c(=O)ccc3c2)CC1	-7%	.	.	0%[76.3 µM]	.	.
C#CCOCCOCCOCCNc1nc(N2CCN(C(=O)[C@H](CCC(=O)O)n3cc(C(N)CO)nn3)CC2)nc(N2CCN(C(=O)[C@H](Cc3ccc(O)cc3)n3cc(C(N)CC(C)C)nn3)CC2)n1 (some centres not stated)	0%	4%	6%	-6%	.	3
Nc1nc(-c2ccccc2)c(N=Nc2ccc(Cl)cc2)s1	2.5µM*	2%	2%	-4%	-2%	-9
O=C(c1ccccc1)N1CCN(C(=O)c2ccc3c(c2)OCO3)CC1	-16%	.	.	.	.	.
CC(=O)N1CCN(CC(=O)Nc2cc([N+](=O)[O-])ccc2Cl)CC1	-9%	4%	3%	0%	4%	-2
Cc1ccc([N+](=O)[O-])cc1S(=O)(=O)NCCc1cn2ccccc2n1	-21%	2%	-2%	4%	.	0
CCc1cc(-c2n[nH]c(C)c2-c2nc3ccccc3n2C)c(O)c(CN2CCN(C)CC2)c1O	-5%	2%	-5%	8.9µM*	-6%	2
Cc1ccc(-c2nc3ncccn3c2Nc2ccc3c(c2)OCCO3)o1	-2%	4%	-4%	14µM*	-3%	-3
